Laboratory results published in PubChem BioAssay (Tox21).
Results filed as inconclusive are left out. Active and inactive are the calls of the source. Unless noted, the call rests on the fitted dose curve; in most records, active means well fitted curve in the direction sought with a large enough effect in the repeat runs; inconclusive means weak or mixed curves; inactive means no such curve, though single readings can be large; an effect the other way counts as inactive or inconclusive.

Tests used:
[1] = qHTS assay to identify small molecule agonists of the vitamin D receptor (VDR) signaling pathway - cell viability counter screen (AID 743224); further: series mostly up to about 63 µM; on the % scale 0 is the no-effect control and ±100 the full control effect; nearly all actives have a fitted effect of over 50% in size
Method in brief: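 Cells: VDR-bla, 2,000/well, settled 4 h. Treatment: compounds in DMSO, 16 h, 37C/5% CO2. Readout: CellTiter-Glo luminescence after 30 min RT.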

[2] = qHTS assay to identify small molecule antagonists of the vitamin D receptor (VDR) signaling pathway - cell viability counter screen (AID 743225); further: on the % scale 0 is the no-effect control and ±100 the full control effect; nearly all actives have a fitted effect of over 50% in size
Method in brief: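 VDR-UAS-bla HEK 293T cells were plated and incubated 4 h at 37C, then dosed with compound plus 3 nM (final) 1-alpha,25-dihydroxyvitamin D3 for 16 h. After the 2 h beta-lactamase read, viability in the same wells was read as CellTiter-Glo luminescence after 30 min at room temperature.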

[3] = qHTS assay to identify small molecule agonists of the NFkB signaling pathway (AID 1159509; active means well fitted curve in the direction sought with a large enough effect in the signal ratio in the repeat runs, not every such curve was filed as active; the % refers to the signal ratio; further: series mostly up to about 61 µM; on the % scale 0 is the no-effect control and ±100 the full control effect)
Method in brief: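 Pathway activation was measured in ME-180 cells stably expressing beta-lactamase under NF-kB response element control. Substrate cleavage was read as the 460/530 nm emission shift after 5 hr compound incubation.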

[4] = qHTS assay to identify small molecule agonists of the NFkB signaling pathway - cell viability counter screen (AID 1159515; calls by dose curve; further: series mostly up to about 61 µM; on the % scale 0 is the no-effect control and ±100 the full control effect; nearly all actives have a fitted effect of over 55% in size)
Method in brief: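 Cells are seeded (2,000 NFkB-bla ME-180 per well), rested overnight, and dosed with DMSO-dissolved compounds for 5 hr at 37 C. Viability is then read by CellTiter-Glo luminescence after 30 min at room temperature.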

[5] = qHTS assay to identify small molecule agonists of the endoplasmic reticulum stress response signaling pathway (AID 1159516; active means well fitted activation curve with a large enough effect in the signal ratio in the repeat runs, not every such curve was filed as active; the % refers to the signal ratio; further: on the % scale 0 is the no-effect control and ±100 the full control effect)
Method in brief: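 Cells are seeded at 1,500 per well and incubated overnight. Compounds in DMSO are added for 5 hr at 37 C, then beta-lactamase FRET substrate for 2 hr at room temperature, and fluorescence at 460 and 530 nm is measured.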

[6] = qHTS assay to identify small molecule agonists of the endoplasmic reticulum stress response signaling pathway - cell viability counter screen (AID 1159517; calls by dose curve;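 further: HeLa cells carrying an ER stress response element beta-lactamase reporter; series mostly up to about 61 µM; on the % scale 0 is the no-effect control and ±100 the full control effect; nearly all actives have a fitted effect of over 50% in size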)
Method in brief: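 In parallel with the ESRE reporter read, cytotoxicity was scored by CellTiter-Glo luminescence (30 min, room temperature) on HeLa ESRE-bla cells dosed for 5 hr.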

[7] = qHTS assay to identify small molecule antagonists of the retinoid-related orphan receptor gamma (ROR-gamma) signaling pathway - cell viability counter screen (AID 1159520); further: on the % scale 0 is the no-effect control and ±100 the full control effect; nearly all actives have a fitted effect of over 50% in size
Method in brief: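 Tet-on ROR gamma CHO cells were given compounds for 2 hr, then doxycycline hyclate at 1 uM final, and incubated 16 hr at 37 C. Viability was measured as ATP content by CellTiter-Glo luminescence.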

[8] = target: Nuclear receptor ROR-gamma (Homo sapiens) (UniProt P51449); assay: qHTS assay to identify small molecule antagonists of the retinoid-related orphan receptor gamma (ROR-gamma) signaling pathway (AID 1159521)
Method in brief: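 Tet-on ROR-gamma CHO cells with ROR response element-luciferase reporter; compounds added 2 hr before 1 uM doxycycline induction, then 16 hr at 37 C. Antagonism scored as decreased ONE-Glo luminescence.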

[9] = qHTS assay to identify small molecule agonists of the AP-1 signaling pathway - cell viability counter screen (AID 1159525; calls by dose curve; further: nearly all actives have a fitted effect of over 55% in size)
Method in brief: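 Same-well cytotoxicity counter screen of the Tox21 10K library in ME-180 cells. The readout is ATP-dependent luminescence after 5 h compound treatment. Data are normalised to DMSO and tetra n-octyl ammonium bromide controls.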

[10] = qHTS assay to identify small molecule agonists of the AP-1 signaling pathway (AID 1159526; calls by dose curve; further: on the % scale 0 is the no-effect control and ±100 the full control effect)
[11] = target: Retinoic acid receptor RXR-alpha (Homo sapiens) (UniProt P19793); assay: qHTS assay to identify small molecule agonists of the RXR signaling pathway (AID 1159527; calls by dose curve; further: on the % scale 0 is the no-effect control and ±100 the full control effect; nearly all actives have a fitted effect of over 35% in size)
Chain of Retinoic acid receptor RXR-alpha (Homo sapiens) (P19793 whole entry, looked up): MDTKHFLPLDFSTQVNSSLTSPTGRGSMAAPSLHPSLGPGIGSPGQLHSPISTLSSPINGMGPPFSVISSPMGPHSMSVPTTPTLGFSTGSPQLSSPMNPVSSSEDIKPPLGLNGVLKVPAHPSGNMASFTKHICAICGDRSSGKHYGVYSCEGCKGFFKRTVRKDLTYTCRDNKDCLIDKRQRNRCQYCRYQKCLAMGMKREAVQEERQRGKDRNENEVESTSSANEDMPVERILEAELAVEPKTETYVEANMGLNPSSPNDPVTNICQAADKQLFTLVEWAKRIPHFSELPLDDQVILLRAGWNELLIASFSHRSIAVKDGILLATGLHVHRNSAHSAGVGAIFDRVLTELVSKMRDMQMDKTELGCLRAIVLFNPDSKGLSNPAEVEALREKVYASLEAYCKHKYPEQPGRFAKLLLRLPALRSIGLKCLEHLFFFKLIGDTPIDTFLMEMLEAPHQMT
Method in brief: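 GeneBLAzer RXR-alpha-UAS-bla HEK 293T cells in 2% charcoal-stripped FBS medium were exposed to compounds for 16 hr at 37 C in agonist mode. Beta-lactamase reporter read as 460/530 nm FRET ratio after 2 hr substrate loading.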

[12] = qHTS assay to identify small molecule agonists of the RXR signaling pathway - cell viability counter screen (AID 1159529)
Method in brief: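 RXR-alpha-UAS-bla HEK 293T cells in medium with 2% charcoal-stripped FBS were pre-incubated 5 hr, then compound-treated 16 hr at 37 C. Viability was read by CellTiter-Glo luminescence in the same wells as the beta-lactamase assay, with tetraoctyl ammonium bromide as positive control.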

[13] = qHTS assay to identify small molecule antagonists of the retinoid acid receptor (RAR) signaling pathway - cell viability counter screen (AID 1159551); further: on the % scale 0 is the no-effect control and ±100 the full control effect; nearly all actives have a fitted effect of over 35% in size
Method in brief: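 Cells (C3RL4) are plated, incubated overnight, dosed with compound in DMSO, then given retinol at 1 uM final. After 6 h at 37 C, CellTiter-Glo is added and luminescence read following 30 min at room temperature.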

[14] = qHTS assay to identify small molecule antagonists of the retinoic acid receptor (RAR) signaling pathway (AID 1159552)
Method in brief: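 Retinol signaling pathway inhibitors screened in C3RL4 RARE-luciferase reporter cells seeded overnight at 37 C, then compounds added with 1 uM (final) retinol as pathway substrate. After 6 hr at 37 C, luciferase luminescence read after 30 min at room temperature.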

[15] = qHTS assay to identify small molecule agonists of the retinoic acid receptor (RAR) signaling pathway (AID 1159553); further: on the % scale 0 is the no-effect control and ±100 the full control effect
Method in brief: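 Seed C3RL4 reporter cells at 1,000 per well and incubate overnight at 37 C. Add compounds in DMSO, incubate 6 hr. Add luciferase reagent, wait 30 min at room temperature, read luminescence.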

[16] = qHTS assay to identify small molecule antagonists of the estrogen related receptor (ERR) signaling pathway from Tox21 library - cell viability counter screen (AID 1224834); further: on the % scale 0 is the no-effect control and ±100 the full control effect; nearly all actives have a fitted effect of over 30% in size
Method in brief: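 ERR cells, 2,000/well; 6 h settle at 37 C/5% CO2; pin-tool compound transfer in DMSO; 17.5 h at 37 C; CellTiter-Fluor, 30 min; fluorescence intensity.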

[17] = target: Luciferin 4-monooxygenase (Photinus pyralis) (UniProt P08659); assay: qHTS assay to identify small molecule inhibitors of firefly luciferase (AID 1224835); further: series mostly up to about 120 µM; on the % scale 0 is the no-effect control and ±100 the full control effect; nearly all actives have a fitted effect of over 25% in size
Chain of Luciferin 4-monooxygenase (Photinus pyralis) (P08659 whole entry, looked up): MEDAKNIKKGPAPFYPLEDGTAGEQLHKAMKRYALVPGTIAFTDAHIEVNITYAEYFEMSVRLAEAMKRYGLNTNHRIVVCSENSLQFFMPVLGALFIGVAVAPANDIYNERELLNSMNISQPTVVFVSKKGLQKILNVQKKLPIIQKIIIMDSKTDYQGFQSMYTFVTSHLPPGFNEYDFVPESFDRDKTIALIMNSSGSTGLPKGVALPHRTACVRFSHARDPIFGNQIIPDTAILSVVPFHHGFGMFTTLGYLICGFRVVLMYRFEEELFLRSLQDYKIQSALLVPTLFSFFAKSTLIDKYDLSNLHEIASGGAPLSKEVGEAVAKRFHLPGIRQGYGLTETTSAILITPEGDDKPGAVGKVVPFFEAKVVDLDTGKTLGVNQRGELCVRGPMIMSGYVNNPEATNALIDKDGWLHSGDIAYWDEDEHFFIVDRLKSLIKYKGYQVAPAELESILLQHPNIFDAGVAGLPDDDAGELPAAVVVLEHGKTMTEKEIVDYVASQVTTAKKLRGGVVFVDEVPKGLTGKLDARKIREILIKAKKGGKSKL
Method in brief: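 Biochemical qHTS: compounds run as interplate titrations against purified firefly enzyme, with D-luciferin and ATP each at its KM concentration. Light output recorded by CCD imaging.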

[18] = qHTS assay to identify small molecule agonists of the constitutive androstane receptor (CAR) signaling pathway - cell viability counter screen (AID 1224836); further: series mostly up to about 92 µM; on the % scale 0 is the no-effect control and ±100 the full control effect; nearly all actives have a fitted effect of over 45% in size
Method in brief: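 HepG2 cells stably carrying hCAR and a CYP2B6-2.2kb reporter; 15-concentration compounds plus PK11195 (final 0.75 uM), 23 hr at 37 C/5% CO2. Viability read by CellTiter-Fluor fluorescence.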

[19] = target: Nuclear receptor subfamily 1 group I member 3 (Homo sapiens) (UniProt Q14994); assay: qHTS assay to identify small molecule antagonists of the constitutive androstane receptor (CAR) signaling pathway (AID 1224838);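 further: HepG2 cells stably expressing hCAR with CYP2B6 luciferase reporter stimulated by CITCO; on the % scale 0 is the no-effect control and ±100 the full control effect; nearly all actives have a fitted effect of over 40% in size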
Chain of Nuclear receptor subfamily 1 group I member 3 (Homo sapiens) (Q14994 whole entry, looked up): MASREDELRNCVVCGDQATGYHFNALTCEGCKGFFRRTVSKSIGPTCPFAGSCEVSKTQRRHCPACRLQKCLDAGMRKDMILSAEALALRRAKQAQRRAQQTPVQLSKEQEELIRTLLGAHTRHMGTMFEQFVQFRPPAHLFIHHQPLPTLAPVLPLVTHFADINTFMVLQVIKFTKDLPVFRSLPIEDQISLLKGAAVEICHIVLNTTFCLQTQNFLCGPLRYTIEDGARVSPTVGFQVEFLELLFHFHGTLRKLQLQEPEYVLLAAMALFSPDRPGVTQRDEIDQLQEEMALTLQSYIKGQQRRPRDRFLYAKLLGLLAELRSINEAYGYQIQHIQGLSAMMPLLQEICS
Method in brief: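 Antagonist mode used CITCO at a final 50 nM to activate CAR in human hepatoma HepG2 cells carrying stable hCAR and a 2.2 kb CYP2B6 promoter-luciferase construct. Compounds were tested at 15 concentrations over 24 h, with luminescence as the end point.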

[20] = qHTS assay to identify small molecule antagonists of the constitutive androstane receptor (CAR) signaling pathway - cell viability counter screen (AID 1224837); further: series mostly up to about 92 µM; on the % scale 0 is the no-effect control and ±100 the full control effect; nearly all actives have a fitted effect of over 45% in size
Method in brief: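 Viability was measured with CellTiter-Fluor in a HepG2 line carrying stably transfected hCAR and a CYP2B6-2.2kb construct. Cells were exposed for 23 hr at 37 C to 15 compound concentrations with 50 nM CITCO as agonist.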

Cc1c(N)cccc1Cl
inactive: outcome [1] | outcome [2] | outcome [3] | outcome [4] | outcome [5] | outcome [6] | outcome [7] | outcome [8] | outcome [9] | outcome [10] | Potency [11] | outcome [12] | outcome [13] | outcome [14] | Potency [15] | outcome [16] | Potency [17] | outcome [18] | Potency [19]

Cc1cccc(Cl)c1
inactive: outcome [1] | outcome [2] | outcome [3] | outcome [4] | outcome [5] | outcome [6] | outcome [7] | outcome [8] | outcome [9] | outcome [10] | Potency [11] | outcome [12] | outcome [13] | outcome [14] | Potency [15] | outcome [16] | Potency [17] | outcome [20] | Potency [19]

O=C(CCCCC(=O)Nc1c(I)cc(I)c(C(=O)O)c1I)Nc1c(I)cc(I)c(C(=O)O)c1I
inactive: outcome [1] | outcome [2] | outcome [3] | outcome [4] | outcome [5] | outcome [6] | outcome [7] | outcome [8] | outcome [9] | outcome [10] | Potency [11] | outcome [12] | outcome [13] | outcome [14] | Potency [15] | outcome [16] | Potency [17] | outcome [18] | Potency [19]

O=C(Cl)c1ccccc1[N+](=O)[O-]
inactive: outcome [1] | outcome [2] | outcome [3] | outcome [4] | outcome [5] | outcome [6] | outcome [7] | outcome [8] | outcome [9] | outcome [10] | Potency [11] | outcome [12] | outcome [13] | outcome [14] | Potency [15] | outcome [16] | Potency [17] | outcome [20] | Potency [19]

OCC1CCC(CO)CC1 (configuration not stated)
inactive: outcome [1] | outcome [2] | outcome [3] | outcome [4] | outcome [5] | outcome [6] | outcome [7] | outcome [8] | outcome [9] | outcome [10] | Potency [11] | outcome [12] | outcome [13] | outcome [14] | Potency [15] | outcome [16] | Potency [17] | outcome [18] | Potency [19]

CC1(C)[C@H]2CC[C@](C)(C2)[C@H]1O
inactive: outcome [1] | outcome [3] | outcome [4] | outcome [5] | outcome [6] | outcome [7] | outcome [8] | outcome [9] | outcome [10] | Potency [11] | outcome [12] | outcome [13] | outcome [14] | Potency [15] | outcome [16] | Potency [17] | outcome [20] | Potency [19]

C=CC/C=C/C
inactive: outcome [1] | outcome [2] | outcome [3] | outcome [4] | outcome [5] | outcome [6] | outcome [7] | outcome [8] | outcome [9] | outcome [10] | Potency [11] | outcome [12] | outcome [13] | outcome [14] | Potency [15] | outcome [16] | Potency [17] | outcome [18]

CC(=O)OCC(=O)Nc1cc(C#N)cc(NC(=O)COC(C)=O)c1Cl
inactive: outcome [1] | outcome [3] | outcome [4] | outcome [5] | outcome [6] | outcome [7] | outcome [8] | outcome [9] | outcome [10] | Potency [11] | outcome [12] | outcome [13] | outcome [14] | Potency [15] | outcome [16] | Potency [17] | outcome [18] | Potency [19]

CCCCCCCCCCCCCCCCCCOCCO
inactive: outcome [1] | outcome [3] | outcome [4] | outcome [5] | outcome [6] | activity, negative = cytotoxicity [7] -10.1% [at 19 µM] | activity change, negative = inhibition [8] -12.9% [at 19 µM] | viability change, negative = cytotoxic [9] -27.1% [at 15.8 µM] | activation [10] 0.248% [at 15.8 µM] | activation [11] 5.49% [at 15.8 µM] | activity change, negative = cytotoxicity [12] -0.661% [at 15.8 µM] | activity change, negative = cytotoxicity [13] -1.36% [at 19 µM] | activity, negative = inhibition [14] -13.7% [at 19 µM] | Potency [15] | viability change, negative = cytotoxic [16] -3.06% [at 19 µM] | activity change, negative = inhibition [17] -2.69% [at 23.6 µM] | activity change, negative = cytotoxicity [20] 0.177% [at 19 µM] | activity, negative = inhibition [19] -10.5% [at 19 µM]

N[C@@H](CSCCCO)C(=O)O
inactive: outcome [1] | outcome [2] | outcome [3] | outcome [4] | outcome [5] | outcome [6] | activity, negative = cytotoxicity [7] 0.802% [at 19 µM] | activity change, negative = inhibition [8] 25% [at 19 µM] | viability change, negative = cytotoxic [9] 8.07% [at 15.8 µM] | activation [10] 5.26% [at 15.8 µM] | activation [11] 12.4% [at 15.8 µM] | activity change, negative = cytotoxicity [12] -0.377% [at 15.8 µM] | activity change, negative = cytotoxicity [13] 5.07% [at 19 µM] | activity, negative = inhibition [14] 1.93% [at 19 µM] | Potency [15] | viability change, negative = cytotoxic [16] 1.22% [at 19 µM] | activity change, negative = inhibition [17] -1.72% [at 23.6 µM] | viability change, negative = cytotoxic [18] 3.99% [at 19 µM] | activity, negative = inhibition [19] 5.4% [at 19 µM]

C/C(CC(C)C)=N\O
inactive: outcome [1] | outcome [2] | outcome [3] | outcome [4] | outcome [5] | outcome [6] | outcome [7] | outcome [8] | outcome [9] | outcome [10] | Potency [11] | outcome [12] | outcome [13] | outcome [14] | Potency [15] | outcome [16] | Potency [17] | outcome [20] | Potency [19]

CC1OCCC1=O (configuration not stated)
inactive: outcome [1] | outcome [2] | outcome [3] | outcome [4] | outcome [5] | outcome [6] | outcome [7] | outcome [8] | outcome [9] | outcome [10] | Potency [11] | outcome [12] | outcome [13] | outcome [14] | Potency [15] | outcome [16] | Potency [17] | outcome [20] | Potency [19]

COC(=O)CCCCC(CCSS/C(CCO)=C(\C)N(C=O)Cc1cnc(C)nc1N)SC(C)=O (configuration not stated)
inactive: outcome [1] | outcome [3] | outcome [4] | outcome [5] | outcome [6] | outcome [7] | outcome [8] | outcome [9] | outcome [10] | Potency [11] | outcome [12] | outcome [13] | outcome [14] | Potency [15] | outcome [16] | Potency [17] | outcome [18] | Potency [19]
